VACV Venus inh: inhibitors of vaccinia virus (Venus reporter). Vaccinia virus Venus reporter expression, fluorescence. Potency, µM (doses to about 36.5 µM), without a hit: top-dose activity change, negative = inhibition, most hits filed as inhibitors. 0.46% of 330,000 active; calls by dose curve; tested in A549 cells; further: potency means the concentration at half of the fitted maximal effect; nearly all actives have a fitted effect of over 30% in size
HCMV antiviral: inhibitors of human cytomegalovirus | HFF cells, HCMV-luciferase reporter, 72 h; stronger effect = lower value | activity change, negative = inhibition, % at 57.5 µM | 4.5% of 410,000 active | AID 1259415; in the data active means activity change below about -60%; inconclusive means no clear call, values can overlap the other calls; inactive means above about -39%
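HFF cells seeded 16 h at 37C, treated with compounds, infected with luciferase-reporter HCMV at MOI 1 PFU/cell; luciferase read at 72 h post infection, normalized to buffer-only and Salinomycin controls.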
HCV inhibitor: blocks hepatitis C virus. 3.4% of 340,000 active. Huh7.5.1 HCVcc-Cre infection, luciferase reporter, 44 h. Potency, µM (top dose mostly 41.8 µM), inactives show at the highest dose activity change, negative = inhibition, hits mostly inhibitors; further: potency means the concentration at half of the fitted maximal effect
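Reporter virus HCVcc-Cre (~0.5 moi) infects cells exposed to compound; seeding density 1,000 cells/well with 4 h settling beforehand. Luminescence, 15 sec read, taken 44 h post-infection following a 15 min RT substrate incubation.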
FMDV inh: foot and mouth disease virus antiviral activity. FMDV antiviral cell-based qHTS. Potency, µM (titrated, usually from 57.9 µM), inactives show at the top dose activity change, negative = inhibition, hits mostly inhibitors. 1.2% of 410,000 active. AID 1159524; calls by dose curve; tested in HEK293T cells; further: read-out not given here; potency means the concentration at half of the fitted maximal effect; nearly all actives have a fitted effect of over 45% in size
VACV mCherry inh: inhibitors of vaccinia virus infection (mCherry reporter signal); Vaccinia virus mCherry reporter infection, fluorescence; Potency, µM (doses to about 36.5 µM), for the others: top-dose activity change, negative = inhibition, most hits filed as inhibitors; 0.63% of 310,000 active; calls by dose curve; tested in A549 cells; further: potency means the concentration at half of the fitted maximal effect; nearly all actives have a fitted effect of over 35% in size
Sm TGR block: blocks Schistosoma mansoni thioredoxin glutathione reductase; purified TGR, DTNB reduction, TNB absorbance 405 nm; Potency, µM (titrated, usually from 114 µM), inactives show at the top dose activity change, negative = inhibition, usual class: inhibitors; Q962Y6; 3% of 360,000 active; further: potency means the concentration at half of the fitted maximal effect; nearly all actives have a fitted effect of over 60% in size
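First, TGR (20 nM dispensed) and NADPH were mixed with compound. Second, a 15 min room-temperature incubation followed. Third, further NADPH and then DTNB were added to start the reaction. Finally, TNB absorbance was monitored kinetically.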
* hit, by the source's call; i = inactive; ? = inconclusive; / = no result given; [ ] = another dose, or the depositor's remark. The list is not random: actives were taken first. Their share in the collection is about 9.3%. Unless noted, the call rests on the fitted dose curve; in most records, active means well fitted curve in the direction sought with a large enough effect; inconclusive means small, poorly fitted or top-dose-only effect, or another doubt; inactive means no such curve, though single readings can be large; an effect the other way counts as inactive or inconclusive. On the % scale 0 is the no-effect control and ±100 the full control effect.

SMILES	VACV Venus inh	HCMV antiviral	HCV inhibitor	FMDV inh	VACV mCherry inh	Sm TGR block
COC(=O)c1cccc(NC(=O)Nc2cc(C(=O)NCc3cccc(F)c3)ccc2N2CCCC2)c1	-21%	-6	/	33%	-25%	-7%
COc1ccc(C(=O)N/N=C(\c2ccccc2)c2ccccn2)cc1	?	-99*	2.8µM*	-33%	2.2µM*	-9%
O=C(c1ccc(S(=O)(=O)N2CCCCCC2)cc1)N1CCN(Cc2ccccc2)CC1	/	-14	?	?	/	0%
Cc1cn([C@H]2C[C@H](O)[C@@H](/C=C/C(=O)NCCc3cccnc3)O2)c(=O)[nH]c1=O	-5%	9	/	-20%	14%	/
C=CCn1c(=O)c2c(nc(-c3ccccc3)n2C)n(C)c1=O	-9%	/	/	-5%	-17%	/
Clc1cccc(-c2nc(NCc3cccnc3)c3ccccc3n2)c1	/	-26	2.8µM*	-2%	/	1%
CS(=O)(=O)c1ccc2nc(NC(=O)CN3CCOCC3)sc2c1	-26%	10	-11%	6%	i	0%
CCn1c(CNS(=O)(=O)c2ccc(Br)cc2)nnc1SC	-25%	58	19%	22%	i	3.5µM*
COc1ccc(C(=O)C(C)Sc2nnc(C3CC3)n2C2CC2)cc1 (stereo not given)	/	0	4%	-1%	/	2%
CCOc1cc(CNC2CCCC2)cc(Cl)c1OCc1ccccc1	?	-23	13µM*	-12%	-9%[1.46 µM]	9%
CC(C)c1cc(C(=O)NCc2ccco2)no1	-12%	51	16%	64%	i	50µM*
COc1cccc(OC)c1C(=O)Nc1ccc2c(c1)OCCO2	/	-79*	12%	-3%	/	2%
O=C(Nc1cccc2ccccc12)c1cnsn1	/	-64*	9%	-1%	/	0%
COc1ccc(CN2CCN(C(=O)CCC(=O)Nc3nnc(C(F)(F)F)s3)CC2)cc1F	8%[7.34 µM]	-34	-15%	-27%	-12%[7.34 µM]	-2%
COC(=O)C(CCSC)NC(=O)C1CCN(c2ncnc3c2nc2n3CCCCC2)CC1 (stereo not given)	-7%	-100*	/	16%	i	1%
CCN(CC)S(=O)(=O)c1ccc(N/N=C/c2ccc(O)cc2O)nc1	?	-101*	?	-29%	4µM*	21%
CN(Cc1ccc(Cl)s1)C(=O)CCl	-25%	135	?	11µM*	-16%	2.8µM*
Cc1ccc(-c2noc(C(C)NC(=O)c3ccco3)n2)cc1 (stereo not given)	-3%	-23	/	-20%	-5%	-4%
CC(=O)OC1CC2C(C)(C)C(=O)CC[C@]2(C)C2CC[C@@]3(C)C(c4ccoc4)OC(=O)C4OC43[C@]12C (stereo not given in full)	-8%	/	/	-10%	-12%	/
Cn1ncc2cc3c(Nc4ccc(Cl)cc4)cccc3nc21	1%	?	/	-16%	13%	/
COc1ccc(-c2nc3ccc(N4CCCC4)cc3c(=O)[nH]2)cc1OC	-24%	-2	10µM*	-26%	?	6%
Cc1cc(C)c(C(=O)/C=C/c2ccc3c(c2)OCO3)c(=O)[nH]1	-3%	-101*	?	5%	-12%	-25%
COc1ccc(CCNC(=S)NC(=O)c2cccc(Cl)c2)cc1OC	0%	28	-22%	-17%	14%	0%
c1ccc(N2CCN(Cc3ccc4c(c3)OCO4)CC2)nc1	/	7	4%	-12%	/	/
Cc1ccc(-c2nnn(CC(=O)NC3CCN(Cc4ccccc4)CC3)n2)cc1	/	-6	22µM*	-10%	/	-2%
SMILES	VACV Venus inh	HCMV antiviral	HCV inhibitor	FMDV inh	VACV mCherry inh	Sm TGR block
Cc1cc(N2CCN(S(=O)(=O)c3ccc(Cl)c(Cl)c3)CC2)c2ccccc2n1	/	?	11µM*	?	/	/
COc1ccc(NS(=O)(=O)c2ccc(NC(=O)c3ccc(CN4CCOCC4)cc3)cc2)cc1	-25%	-89*	1.4µM*	-28%	?	?
CCc1ccc(NC(=O)c2cnn3c(C(F)F)cc(C)nc23)cc1	-3%	5	-15%	-13%	-14%	/
CCc1ccc(/C=C2\Oc3c(ccc(O)c3CN3CCN(C)CC3)C2=O)cc1	/	-33	6%	-14%	/	-16%
O=C(NCc1ccco1)C1CCCN1C(=O)Nc1ccccc1 (stereo not given)	/	-21	13%	3%	/	0%
COc1ccc(CCN2C(=O)C3C4C=CC(C3C2=O)C2C(=O)N(CCc3ccc(OC)c(OC)c3)C(=O)C42)cc1OC (stereo not given)	/	-94*	4.5µM*	?	/	-3%
CCOc1ccc(S(=O)(=O)NCC(c2ccco2)S(=O)(=O)c2ccc(C)cc2)cc1 (stereo not given)	-14%	-20	/	31%	i	0.32µM*
COCCCNC(=S)N1CCN(C(=O)C(=O)Nc2ccc(C(=O)OC)cc2)CC1	-15%	-40	-9%	0%	-13%	4%
Cc1ccc(OCC(=O)NNC(=O)C2CCN(c3ncnc4sc(C)c(C)c34)CC2)cc1	-16%	-23	2%	?	i	-1%
CCOP(=O)(OCC)C(Nc1cccc(C(F)(F)F)c1)c1ccc(Br)cc1 (stereo not given)	/	62	-1%	/	/	-8%
Cc1ccc(C)c(Nc2nn3c(=O)c4ccc(C(=O)NCc5cccs5)cc4nc3s2)c1	?	-99*	/	-15%	?	2%
S=c1[nH]nc(-c2cccnc2)n1C1CCCCC1	-12%	2	9%	-11%	-12%	4%
Cc1ccccc1-n1cnc2c(sc3nc(N4CCOCC4)c4c(c32)CCCC4)c1=O	2%[7.34 µM]	-89*	18µM*	-18%	i[7.34 µM]	8%
CCCc1cc(-c2[nH]ncc2-c2ccc3c(c2)OCCCO3)c(O)cc1O	/	39	11µM*	14µM*	/	0%
CC(=O)N1CCc2cc(C(=O)CN3CCN(c4cccc(Cl)c4)CC3)ccc21	-5%	-17	-27%	-12%	6%	25µM*
COc1ccccc1OCC(=O)Nc1cc(Cl)ccc1Oc1ccccc1	-16%	-25	35%	-13%	-10%	-15%
N#C/C(=C\c1cc2ccccc2nc1N1CCOCC1)C(=O)Nc1ccc(N2CCOCC2)cc1	-10%	?	-4%	0%	-15%	2%
COc1ccc(-n2c(SC(C)C(=O)Nc3ncc(Cl)cc3Cl)nc3ccccc32)cc1 (stereo not given)	-7%	-85*	?	-13%	?	-20%
COc1ccc(C2CC3(CC(C)(C)NC(SC)=N3)Oc3cc(O)cc(C)c32)cc1 (stereo not given)	-24%	-76*	13µM*	-25%	?	-8%
COc1ccc(OC)c(S(=O)(=O)N2CCCC(C(=O)N3CCCC3)C2)c1 (stereo not given)	-19%	6	1%	-11%	-16%	-2%
